For 16 compounds, activity change, negative = inhibition and Potency results are on record in PubChem BioAssay (Tox21).

Assay [1] has as its target Cytochrome P450 2C9 (Homo sapiens) (UniProt P11712). The assay is described as follows: Cytochrome P450 Family 2 Subfamily C Member 9 (CYP2C9) small molecule antagonists: luciferase reporter qHTS assay (AID 1671198). Also: potency is read from the fitted curve at half-maximal effect. As to activity change, negative = inhibition: series mostly up to about 120 µM. The procedure, abridged: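 Enzyme-substrate mix preincubated with compound 10 min at room temperature; reaction started with NADPH regeneration solution, 1 h 37C. Luminescent luciferin product read after 20 min detection reagent.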

The target in assay [2] is Voltage-gated inwardly rectifying potassium channel KCNH2 (Homo sapiens) (UniProt Q12809). The assay is described as follows: Human Ether-a-go-go-Related Gene (hERG) channel small molecule antagonists: fluorescence cell-based qHTS assay (AID 1671200). Also: potency is read from the fitted curve at half-maximal effect.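 As to activity change, negative = inhibition: hERG-expressing U2OS cells given a thallium stimulus after FluxOR II dye loading; series mostly up to about 77 µM.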 The method, boiled down:
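Channel function was assessed by thallium flux. Cells seeded the previous day and kept at 37 C took up FluxOR II dye over 1 h in the dark at room temperature, then sat another 10 min before stimulation.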

Assay [3] deals with Cytochrome P450 3A4 (Homo sapiens) (UniProt P08684). The experiment in a line: Cytochrome P450 Family 3 Subfamily A Member 4 (CYP3A4) small molecule antagonists: luciferase reporter qHTS assay (AID 1671201). Also: potency is read from the fitted curve at half-maximal effect. As to activity change, negative = inhibition: series mostly up to about 120 µM. The method, boiled down:
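Compounds in DMSO were pin-transferred onto CYP3A4 enzyme-substrate mix and held 10 min at room temperature. NADPH regenerating solution started the reaction for 1 h; luciferin detection reagent stopped it, and luminescence was read after 20 min.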

In assay [4] the target is Cytochrome P450 1A2 (Homo sapiens) (UniProt P05177). The experiment in a line: Cytochrome P450 Family 1 Subfamily A Member 2 (CYP1A2) small molecule antagonists: luciferase reporter qHTS assay (AID 1671199). Also: series mostly up to about 120 µM. The method, boiled down: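 Compounds were incubated with CYP1A2 and a luminogenic proluciferin substrate for 10 min at room temperature before the reaction was started with NADPH regeneration solution. After 1 h, detection reagent was added and light output, proportional to CYP activity, was recorded.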
Chain of Cytochrome P450 1A2 (Homo sapiens) (P05177 whole entry, looked up): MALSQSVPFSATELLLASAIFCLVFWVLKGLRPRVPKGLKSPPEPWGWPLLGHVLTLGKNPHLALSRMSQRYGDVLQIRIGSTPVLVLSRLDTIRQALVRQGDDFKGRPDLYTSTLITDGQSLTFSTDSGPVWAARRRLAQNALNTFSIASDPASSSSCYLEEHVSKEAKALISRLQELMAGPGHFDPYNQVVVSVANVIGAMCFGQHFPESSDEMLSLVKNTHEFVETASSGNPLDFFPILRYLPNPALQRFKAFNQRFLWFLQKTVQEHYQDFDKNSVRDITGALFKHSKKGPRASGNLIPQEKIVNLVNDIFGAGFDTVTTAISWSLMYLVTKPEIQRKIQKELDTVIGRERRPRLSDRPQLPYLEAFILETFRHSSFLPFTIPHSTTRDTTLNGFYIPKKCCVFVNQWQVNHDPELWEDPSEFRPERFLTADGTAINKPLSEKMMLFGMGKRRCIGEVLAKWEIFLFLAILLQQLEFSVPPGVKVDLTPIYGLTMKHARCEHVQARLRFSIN

Results filed as inconclusive are left out. Unmarked numbers belong to inactive results. Activity calls are given as the source filed them. Calls follow the shape of the dose curve; as a rule, active = well fitted curve in the direction sought with a large enough effect in the repeat runs; inconclusive = weak or mixed curves; inactive = no such curve, though single readings can be large; an effect the other way counts as inactive or inconclusive.
% is scaled to controls: 0 for no effect and ±100 for the full control effect.
Also: nearly all actives have a fitted effect of over 50% in size.

Chain of Cytochrome P450 3A4 (Homo sapiens) (P08684 whole entry, looked up): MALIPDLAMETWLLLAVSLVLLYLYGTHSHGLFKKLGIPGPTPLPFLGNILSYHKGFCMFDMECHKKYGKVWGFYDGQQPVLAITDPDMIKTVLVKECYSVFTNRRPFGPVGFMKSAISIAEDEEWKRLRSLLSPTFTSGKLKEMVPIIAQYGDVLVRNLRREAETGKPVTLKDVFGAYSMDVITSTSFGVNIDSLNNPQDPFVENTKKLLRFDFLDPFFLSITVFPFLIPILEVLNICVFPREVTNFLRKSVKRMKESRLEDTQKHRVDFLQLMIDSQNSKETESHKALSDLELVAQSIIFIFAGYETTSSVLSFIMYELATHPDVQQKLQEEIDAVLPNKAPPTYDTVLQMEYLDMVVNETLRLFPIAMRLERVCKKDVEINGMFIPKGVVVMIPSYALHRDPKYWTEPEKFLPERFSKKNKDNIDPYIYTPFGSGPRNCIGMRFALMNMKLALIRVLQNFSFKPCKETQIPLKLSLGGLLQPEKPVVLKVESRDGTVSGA
Chain of Voltage-gated inwardly rectifying potassium channel KCNH2 (Homo sapiens) (Q12809 whole entry, looked up): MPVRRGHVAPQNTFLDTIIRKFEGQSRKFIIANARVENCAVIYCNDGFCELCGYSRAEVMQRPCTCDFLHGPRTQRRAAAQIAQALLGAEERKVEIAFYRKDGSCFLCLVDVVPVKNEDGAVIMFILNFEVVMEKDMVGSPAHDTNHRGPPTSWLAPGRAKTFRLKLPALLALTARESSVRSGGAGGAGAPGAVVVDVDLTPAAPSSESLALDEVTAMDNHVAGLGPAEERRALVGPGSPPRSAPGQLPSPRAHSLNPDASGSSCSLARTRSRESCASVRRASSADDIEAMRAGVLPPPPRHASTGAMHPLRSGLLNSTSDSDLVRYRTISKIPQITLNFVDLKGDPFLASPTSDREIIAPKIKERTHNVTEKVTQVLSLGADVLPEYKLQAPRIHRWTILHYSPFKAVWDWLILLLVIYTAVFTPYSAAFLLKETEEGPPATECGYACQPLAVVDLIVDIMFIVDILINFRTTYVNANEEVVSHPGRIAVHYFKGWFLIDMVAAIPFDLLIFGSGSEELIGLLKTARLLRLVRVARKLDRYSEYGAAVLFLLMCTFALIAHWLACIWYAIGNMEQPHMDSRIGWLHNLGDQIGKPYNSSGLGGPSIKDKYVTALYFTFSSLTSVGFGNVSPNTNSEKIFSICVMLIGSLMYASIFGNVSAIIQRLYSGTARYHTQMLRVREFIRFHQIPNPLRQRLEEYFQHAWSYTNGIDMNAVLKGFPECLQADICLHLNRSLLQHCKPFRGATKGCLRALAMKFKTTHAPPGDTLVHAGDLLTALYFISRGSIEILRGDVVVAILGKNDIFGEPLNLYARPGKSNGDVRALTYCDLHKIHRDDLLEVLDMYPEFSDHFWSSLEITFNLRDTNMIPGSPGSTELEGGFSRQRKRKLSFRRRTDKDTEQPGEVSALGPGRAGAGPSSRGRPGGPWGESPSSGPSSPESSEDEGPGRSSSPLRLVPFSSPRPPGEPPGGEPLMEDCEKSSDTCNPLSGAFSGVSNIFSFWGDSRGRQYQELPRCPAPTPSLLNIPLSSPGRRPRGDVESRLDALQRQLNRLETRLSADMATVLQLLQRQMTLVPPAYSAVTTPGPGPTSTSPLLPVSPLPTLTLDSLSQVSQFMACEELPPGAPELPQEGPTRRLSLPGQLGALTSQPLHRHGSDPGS
Chain of Cytochrome P450 2C9 (Homo sapiens) (P11712 whole entry, looked up): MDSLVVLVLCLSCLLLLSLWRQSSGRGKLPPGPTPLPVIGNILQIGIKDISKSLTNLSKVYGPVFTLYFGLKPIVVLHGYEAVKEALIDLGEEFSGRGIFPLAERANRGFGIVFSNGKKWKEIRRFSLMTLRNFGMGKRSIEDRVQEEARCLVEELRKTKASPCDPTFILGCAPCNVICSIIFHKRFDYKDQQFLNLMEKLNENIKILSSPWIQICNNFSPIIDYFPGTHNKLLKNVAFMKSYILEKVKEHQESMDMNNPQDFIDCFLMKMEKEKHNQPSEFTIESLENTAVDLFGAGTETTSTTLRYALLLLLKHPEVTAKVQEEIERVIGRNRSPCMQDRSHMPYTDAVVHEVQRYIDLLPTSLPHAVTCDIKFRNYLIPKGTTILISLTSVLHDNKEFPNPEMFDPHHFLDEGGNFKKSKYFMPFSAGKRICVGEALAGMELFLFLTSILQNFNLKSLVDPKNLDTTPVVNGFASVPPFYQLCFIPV

Take `CCCCCCCCCCCCCC=O`: the activity change, negative = inhibition was -9.33% [at 10.5 µM] in assay [1], -8.57% [at 6.97 µM] in assay [2] and -19.9% [at 10.5 µM] in assay [3].

Turning to `CCN1CCC[C@H]1CNC(=O)c1c(O)c(Cl)cc(Cl)c1OC`, the Potency entry in assay [1], in assay [2] and in assay [3] was “inactive” throughout.

`CC/C=C\CC/C=C/C(OCC)OCC`: the Potency in assay [1] was 35.6 µM (active); in assay [3], 31.7 µM (active). Also, the Potency result in assay [2] was “inactive”.

Take `CC/C=C\CC/C=C/CO`: the Potency entry in assay [1], in assay [2] and in assay [3] was “inactive” throughout.

Turning to `Cc1nc2c([nH]1)c(=O)n(C)c(=O)n2Cc1ccco1`, the Potency result in assay [1], in assay [2] and in assay [3] was “inactive” in each case.

As for `CCn1ccnc1CC1COc2ccccc2O1` (stereo not given), the Potency result in assay [1], in assay [2] and in assay [3] was “inactive” each time.

As for `COc1ccc(CCN(C)CCCC(C#N)(c2cc(OC)c(OC)c(OC)c2)C(C)C)cc1OC` (stereo not given), the Potency result in assay [4] is “inactive”. Also, the Potency in assay [2] was 7.56 µM (active).

With `O=C1CCCN1C1CCCCC1`, the Potency result in assay [1], in assay [2] and in assay [3] was “inactive” throughout.

As to `O=[N+]([O-])c1ccc(F)cc1F`, the Potency entry in assay [1], in assay [2] and in assay [3] was “inactive” in each case.

`CC(C)NCCCC1(C(N)=O)c2ccccc2-c2ccccc21`: the Potency entry in assay [4] and in assay [2] was “inactive” in each case.

With `CC(C[N+](C)(C)C)OC(N)=O` (stereo not given), the Potency entry in assay [1], in assay [2] and in assay [3] was “inactive” each time.

Take `COc1ccccc1OCC(O)CN1CCN(CC(=O)Nc2c(C)cccc2C)CC1` (stereo not given): the Potency result in assay [4] and in assay [2] was “inactive” each time.

Turning to `COC(=O)[C@@H](N)Cc1ccc(O)c(O)c1`, the Potency entry in assay [1], in assay [2] and in assay [3] was “inactive” in each case.

`COC(=O)CCSCCC(=O)OC`: the Potency entry in assay [1], in assay [2] and in assay [3] was “inactive” throughout.

As to `Cc1cccn2c(=O)c(-c3nnn[nH]3)cnc12`, the figures for the activity change, negative = inhibition in assay [1], in assay [2] and in assay [3] were -1.3% [at 23.6 µM], 0.271% [at 15.8 µM] and 2.55% [at 23.6 µM], respectively.

In the case of `CC(C)(O)C(=O)c1ccccc1`, the Potency result in assay [1], in assay [2] and in assay [3] was “inactive” each time.
